For 37 molecules, Percent Effect results are on record in ChEMBL document CHEMBL3988442, “University of Dundee, Small-Polar-MMV Screening Library” (2021).

Assay [1] has as its target T1, Aspartate--tRNA(Asp/Asn) ligase (Mycobacterium tuberculosis (strain ATCC 25618 / H37Rv)) (UniProt P9WFW3). Note: in the data most compounds retested in dose-response had high values.
T1 sequence (whole entry): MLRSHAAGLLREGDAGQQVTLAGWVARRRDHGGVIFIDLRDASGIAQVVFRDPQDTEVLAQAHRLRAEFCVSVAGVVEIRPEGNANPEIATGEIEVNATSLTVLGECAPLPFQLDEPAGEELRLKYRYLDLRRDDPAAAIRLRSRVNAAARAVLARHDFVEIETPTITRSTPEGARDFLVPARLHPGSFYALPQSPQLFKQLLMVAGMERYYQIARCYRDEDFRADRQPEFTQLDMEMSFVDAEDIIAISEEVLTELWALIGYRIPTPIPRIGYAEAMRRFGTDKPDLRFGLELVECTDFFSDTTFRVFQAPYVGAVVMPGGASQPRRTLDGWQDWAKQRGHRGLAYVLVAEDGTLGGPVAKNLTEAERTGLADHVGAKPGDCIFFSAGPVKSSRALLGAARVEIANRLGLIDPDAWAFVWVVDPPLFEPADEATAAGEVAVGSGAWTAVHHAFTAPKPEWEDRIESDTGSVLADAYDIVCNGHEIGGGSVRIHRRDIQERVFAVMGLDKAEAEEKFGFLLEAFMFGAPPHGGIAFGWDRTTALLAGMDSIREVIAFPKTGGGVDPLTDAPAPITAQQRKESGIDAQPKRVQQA
The assay is described as follows: Assay for Asp RNA synthetase-1 from Mycobacterium tuberculosis. The following applies: 30 µM. Also on record: scale not given: direction of the effect not stated beside the values. The assay is classed as functional.

Assay [2] concerns the target Shiga toxin 2 (Escherichia coli O157:H7) (UniProt P09385+P09386). The assay is described as follows: E. coli 0.157:H7 Shiga Toxin SOP - stx2 screening assay. More on the design: scale not given: direction of the effect not stated beside the values. The assay is classed as functional. The following applies: 30 µM.

In the case of `Cc1cc(C[C@@H]2CCC[C@H]2NCc2ccccc2C(F)(F)F)on1`, the Percent Effect in assay [1] is 3.02%; in assay [2] it was 26%.
For `NC(=O)c1ccc(CN2CCCC(O)C2)cc1` (centres undefined) the same measures were -3.73% and -9.74%.
Taken in the same sequence, the figures for `O=C(Nc1cccnc1)N1CCC(n2ccc(C(F)(F)F)n2)CC1` were -4.08% and -16.7%.
Taken in the same sequence, the figures for `CS(=O)(=O)c1ccc(OCCNCc2ccc(F)cc2F)cc1` were 4.17% and -84.6%.
In the case of `CN1CC(=O)N(c2cccnc2)CC12CCN(C(=O)C1CCCCC1)C2` (centres undefined), the Percent Effect is 6.7% in assay [1] and -1.32% in assay [2].
Taken in the same sequence, the figures for `Cc1ccc2oc(C(=O)N3CCCC(c4noc(C)n4)C3)cc2n1` (centres undefined) were -6.59% and -27.4%.
Taken in the same sequence, the figures for `COc1ncccc1CNc1cc(N2CCCC2CO)ncn1` (centres undefined) were -0.88% and -26.2%.
For `CN(Cc1ccccc1)CC(O)Cn1cnc2ccsc2c1=O` (centres undefined) the same measures were -1.75% and -2.3%.
Regarding `Cc1nn(C)c2sc(C(=O)N3CCCC(n4ccnc4C)C3)cc12` (centres undefined), the Percent Effect in assay [1] is -1.41%; in assay [2], -28.1%.
Taken in the same sequence, the figures for `COc1cc(C)nc(N2CCN(C(=O)CNC(C)(C)C)CC2)n1` were -2.1% and -32.2%.
Taken in the same sequence, the figures for `OCC1CCCN1c1cc(N2CCc3ccccc3C2)ncn1` (centres undefined) were 1.24% and -49.8%.
On to `CSCc1cccc(S(=O)(=O)NCCCn2ccnc2)c1`, for which the Percent Effect is 11% in assay [1] and -15.1% in assay [2].
Taken in the same sequence, the figures for `Cc1cccc(-n2cc(C(=O)N3CCCC(n4ccnc4)C3)nn2)c1` (centres undefined) were 1.58% and 7.71%.
As to `Cc1nc2ccnn2c(C)c1CCC(=O)N1CCC(C(N)=O)CC1`, the figures for the Percent Effect in assay [1] and in assay [2] were 0% and 13.3%, respectively.
Taken in the same sequence, the figures for `Cn1cc(CN2CC3(CCN(C(=O)c4ccoc4)C3)C2)cn1` were -2.07% and -8.68%.
In the case of `COc1ccc(F)cc1C(C)NC(=O)c1nnc(C)s1` (centres undefined), the results for the Percent Effect in assay [1] and in assay [2] were 1.79% and -5.21%, respectively.
For `COCC(=O)N1CCC(c2nc3ccc(N4CCCC4)cn3n2)CC1` the same measures were -0.957% and -26.9%.
For `CCN1CCC2(CC1)CC(NC(=O)N(C)C)c1cc(C)ccc12` (centres undefined) the same measures were 2.85% and -28.6%.
For `O=C(NCCNc1cnccn1)C1CCN(C(=O)N2CCCC2)CC1` the same measures were 6.24% and -37.5%.
For `CC(=O)c1ccccc1C(=O)NCC1(CO)CC1`, the Percent Effect in assay [1] was 2.82%; in assay [2] it was -19.8%.
Taken in the same sequence, the figures for `CN(CCN1CCOCC1)C(=O)CCc1cccc(Cl)c1` were -4.7% and -13.5%.
For `Cc1ccc(=O)n(CC2(O)CCN(Cc3cc(C)c(O)c(C)c3)CC2)n1` the same measures were -3.32% and -78.5%.
Taken in the same sequence, the figures for `CNC(=O)CN1CCC(NC(=O)N(C)Cc2cc(C)on2)CC1` were -6.28% and 19%.
As for `CC(=O)N(Cc1noc(C)n1)C1CCN(Cc2ccon2)C1` (centres undefined), the Percent Effect in assay [1] was -1.5%; in assay [2], -70.9%.
For `O=C(c1ccc[nH]1)N1C[C@H](OCc2cccnc2)[C@H]2COC[C@H]21` the same measures were 2.69% and -6.45%.
Taken in the same sequence, the figures for `COc1ccc(OCCc2sc(C3(O)CCCNCC3)nc2C)cc1` (centres undefined) were -5.55% and -52%.
For `CC(=O)Nc1nc(CN2CCCCC2Cn2cccn2)cs1` (centres undefined) the same measures were 8.39% and -4.08%.
As for `FC(F)(F)COCCN1CCN(c2ccc3nncn3n2)CC1`, the Percent Effect in assay [1] was 0.546%; in assay [2] it was -42.1%.
As for `Cc1ccc(OCCNC(=O)C(C)n2cncn2)cc1` (centres undefined), the Percent Effect in assay [1] was 4.54%; in assay [2], 4.25%.
`CC1CCCN(C(=O)CCc2cccnc2)C1` (centres undefined): the results for the Percent Effect in assay [1] and in assay [2] were -4.28% and -0.0678%, respectively.
For `CN(C(=O)Cc1ccc2c(c1)OCCO2)C1CCCC1` the same measures were -2.52% and 0.101%.
For the molecule `Cn1ncc2c1C(COCC1CC1)CN(Cc1nccs1)C2` (centres undefined), the Percent Effect in assay [1] was 11.3%; in assay [2], -37.3%.
For `Cc1cc(CN2CCN(C(=O)C(C)C)[C@@H]3CS(=O)(=O)C[C@@H]32)ccc1F` the same measures were 2.51% and -10.2%.
Taken in the same sequence, the figures for `COCC(=O)N1CC[C@@H]2CN(Cc3cccc(Cl)c3)S(=O)(=O)[C@@H]2CC1` were 3.55% and -12.7%.
For `CSc1ccc(Cl)c(C(=O)N2CCCC(CNS(C)(=O)=O)C2)c1` (centres undefined) the same measures were 2.82% and -37.8%.
With `Cc1nc(C)n(CC2CCCN(CCC(=O)N3CCCCC3)C2)n1` (centres undefined), the Percent Effect in assay [1] was -1.61%; in assay [2], 13.6%.
Turning to `Cc1nc(CN2CCCC(CCc3ccc(F)cc3F)C2)c[nH]1` (centres undefined), the values for the Percent Effect in assay [1] and in assay [2] were -7.38% and -3.15%, respectively.
